Assay [1] in a line: Caspase-3/7 induction in CHO-K1 cells by small molecules, qHTS assay (AID 1346980). Further: nearly all actives have a fitted effect of over 15% in size. An outline of the steps: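 Luminescent Caspase-Glo 3/7 read (30min, room temperature) quantified apoptosis induction. Cells were wild-type CHO-K1, treated with compound for 17hr at 37 C and 5% CO2.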
Assay [2] in a line: Caspase-3/7 induction in HepG2 cells by small molecules, qHTS cell viability counter screen (AID 1346981). Further: nearly all actives have a fitted effect of over 30% in size. On activity change, negative = cytotoxicity: series mostly up to about 92 µM. An outline of the steps:
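Counter screen for cytotoxicity: HepG2 exposed 16 hr to compounds, then CellTiter-Fluor viability signal (fluorescence, 1 hr reagent incubation).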
For orientation: In qHTS, concentration-response curves come from the screen itself.

Assay [3] deals with Nuclear receptor subfamily 1 group I member 2 (Homo sapiens) (UniProt O75469). Put plainly: Human pregnane X receptor (PXR) small molecule agonists, qHTS assay (AID 1346982). Further: nearly all actives have a fitted effect of over 35% in size. The procedure, abridged: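 Luminescence (ONE-Glo, 30 min RT) after 24 hr compound exposure of PXR-Luc HepG2 cells; cells rested 5 hr post-plating in 5% charcoal-stripped FBS medium.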
Chain of Nuclear receptor subfamily 1 group I member 2 (Homo sapiens) (O75469 whole entry, looked up): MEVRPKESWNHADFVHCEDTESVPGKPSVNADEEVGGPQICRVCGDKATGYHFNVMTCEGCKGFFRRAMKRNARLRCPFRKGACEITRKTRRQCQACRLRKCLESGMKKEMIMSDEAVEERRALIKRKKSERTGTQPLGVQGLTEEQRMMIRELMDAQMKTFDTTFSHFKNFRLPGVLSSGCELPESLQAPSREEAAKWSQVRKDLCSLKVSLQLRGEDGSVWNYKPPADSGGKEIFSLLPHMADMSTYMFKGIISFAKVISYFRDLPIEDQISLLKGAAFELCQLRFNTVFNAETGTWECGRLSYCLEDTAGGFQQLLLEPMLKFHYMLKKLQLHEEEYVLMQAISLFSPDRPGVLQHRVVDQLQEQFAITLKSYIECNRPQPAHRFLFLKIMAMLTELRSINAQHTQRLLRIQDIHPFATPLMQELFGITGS
Assay [4] concerns the target Cytochrome P450 2D6 (Homo sapiens) (UniProt P10635). The assay is described as follows: Cytochrome P450 Family 2 Subfamily D Member 6 (CYP2D6) small molecule antagonists: luciferase reporter qHTS assay (AID 1671196). Further: nearly all actives have a fitted effect of over 50% in size. On activity change, negative = inhibition: series mostly up to about 120 µM. An outline of the steps:
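Inhibition of CYP2D6 was gauged by loss of luminescence, since light produced tracks the luciferin generated from a proluciferin substrate. A 10 min room-temperature preincubation preceded 1 h NADPH-supported turnover.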
For orientation: In a reporter assay the amount or activity of a reporter protein is the signal.

For assay [5], the target named is Cytochrome P450 2C19 (Homo sapiens) (UniProt P33261). The assay is described as follows: Cytochrome P450 Family 2 Subfamily C Member 19 (CYP2C19) small molecule antagonists: luciferase reporter qHTS assay (AID 1671197). Further: nearly all actives have a fitted effect of over 65% in size. On activity change, negative = inhibition: series mostly up to about 120 µM. The procedure, abridged: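 Light output is proportional to CYP2C19 activity: proluciferin substrate is converted to luciferin, then detected by a luciferin detection reagent that also stops the 1 h, 37C NADPH-driven reaction. Ketoconazole serves as positive control.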
Chain of Cytochrome P450 2C19 (Homo sapiens) (P33261 whole entry, looked up): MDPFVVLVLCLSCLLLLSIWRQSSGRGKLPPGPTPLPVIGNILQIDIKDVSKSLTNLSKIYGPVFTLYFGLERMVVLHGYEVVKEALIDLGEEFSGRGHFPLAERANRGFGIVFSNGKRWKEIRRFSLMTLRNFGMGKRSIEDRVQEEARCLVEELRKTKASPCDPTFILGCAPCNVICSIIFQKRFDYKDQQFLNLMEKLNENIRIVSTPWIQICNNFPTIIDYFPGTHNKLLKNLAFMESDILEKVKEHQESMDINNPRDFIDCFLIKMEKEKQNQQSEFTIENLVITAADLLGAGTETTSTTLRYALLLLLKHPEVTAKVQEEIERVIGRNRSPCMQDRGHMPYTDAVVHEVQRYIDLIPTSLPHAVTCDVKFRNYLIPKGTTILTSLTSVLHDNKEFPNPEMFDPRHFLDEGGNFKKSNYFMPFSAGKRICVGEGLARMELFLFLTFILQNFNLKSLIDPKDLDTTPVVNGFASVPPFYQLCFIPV

Assay [6] addresses Cytochrome P450 2C9 (Homo sapiens) (UniProt P11712). The assay is described as follows: Cytochrome P450 Family 2 Subfamily C Member 9 (CYP2C9) small molecule antagonists: luciferase reporter qHTS assay (AID 1671198). Further: nearly all actives have a fitted effect of over 50% in size. On activity change, negative = inhibition: series mostly up to about 120 µM. An outline of the steps: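 Enzyme-substrate mix preincubated with compound 10 min at room temperature; reaction started with NADPH regeneration solution, 1 h 37C. Luminescent luciferin product read after 20 min detection reagent.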

The target in assay [7] is Cytochrome P450 1A2 (Homo sapiens) (UniProt P05177). Put plainly: Cytochrome P450 Family 1 Subfamily A Member 2 (CYP1A2) small molecule antagonists: luciferase reporter qHTS assay (AID 1671199). Further: nearly all actives have a fitted effect of over 50% in size. On activity change, negative = inhibition: series mostly up to about 120 µM. The procedure, abridged: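 Signal from luciferin formed by CYP1A2 from a proluciferin substrate is read as luminescence, expressed in relative luminescence units. Compounds sit with enzyme 10 min, NADPH-driven reaction runs 1 h, all at room temperature.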
Chain of Cytochrome P450 1A2 (Homo sapiens) (P05177 whole entry, looked up): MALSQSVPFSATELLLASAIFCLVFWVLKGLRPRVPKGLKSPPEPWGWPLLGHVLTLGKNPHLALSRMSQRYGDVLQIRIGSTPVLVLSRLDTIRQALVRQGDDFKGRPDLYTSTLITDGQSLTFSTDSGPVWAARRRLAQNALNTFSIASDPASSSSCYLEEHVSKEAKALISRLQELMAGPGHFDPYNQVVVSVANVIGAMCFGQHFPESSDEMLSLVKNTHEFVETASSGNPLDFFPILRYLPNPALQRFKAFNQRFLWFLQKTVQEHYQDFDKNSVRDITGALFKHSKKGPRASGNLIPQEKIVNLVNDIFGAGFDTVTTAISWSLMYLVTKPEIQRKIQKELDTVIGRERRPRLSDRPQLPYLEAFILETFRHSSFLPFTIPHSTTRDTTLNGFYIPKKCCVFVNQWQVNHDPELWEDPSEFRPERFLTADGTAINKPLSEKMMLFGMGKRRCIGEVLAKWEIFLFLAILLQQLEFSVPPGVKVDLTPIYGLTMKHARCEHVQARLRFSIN

Values without a mark were called inactive. Records with an inconclusive call do not appear. Calls of active or inactive are those of the source. The call rests on the fitted dose curve; in most records, active means well fitted curve in the direction sought with a large enough effect in the repeat runs; inconclusive means weak or mixed curves; inactive means no such curve, though single readings can be large; an effect the other way counts as inactive or inconclusive.
On the % scale 0 is the no-effect control and ±100 the full control effect; potency means the concentration at half of the fitted maximal effect.

Chain of Cytochrome P450 2D6 (Homo sapiens) (P10635 whole entry, looked up): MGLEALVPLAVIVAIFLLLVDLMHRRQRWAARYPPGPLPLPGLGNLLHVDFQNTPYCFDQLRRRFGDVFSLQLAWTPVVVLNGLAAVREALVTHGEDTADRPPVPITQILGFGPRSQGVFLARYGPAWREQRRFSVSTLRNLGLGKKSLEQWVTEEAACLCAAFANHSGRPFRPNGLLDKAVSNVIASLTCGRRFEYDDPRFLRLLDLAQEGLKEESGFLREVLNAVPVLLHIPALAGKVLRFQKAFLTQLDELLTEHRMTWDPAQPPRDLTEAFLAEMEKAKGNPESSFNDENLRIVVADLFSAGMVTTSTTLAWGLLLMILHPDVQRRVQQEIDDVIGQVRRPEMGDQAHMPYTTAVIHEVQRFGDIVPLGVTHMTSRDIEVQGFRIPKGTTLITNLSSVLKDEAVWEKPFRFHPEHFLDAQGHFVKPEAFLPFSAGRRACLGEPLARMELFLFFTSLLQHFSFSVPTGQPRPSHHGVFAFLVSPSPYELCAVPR
Chain of Cytochrome P450 2C9 (Homo sapiens) (P11712 whole entry, looked up): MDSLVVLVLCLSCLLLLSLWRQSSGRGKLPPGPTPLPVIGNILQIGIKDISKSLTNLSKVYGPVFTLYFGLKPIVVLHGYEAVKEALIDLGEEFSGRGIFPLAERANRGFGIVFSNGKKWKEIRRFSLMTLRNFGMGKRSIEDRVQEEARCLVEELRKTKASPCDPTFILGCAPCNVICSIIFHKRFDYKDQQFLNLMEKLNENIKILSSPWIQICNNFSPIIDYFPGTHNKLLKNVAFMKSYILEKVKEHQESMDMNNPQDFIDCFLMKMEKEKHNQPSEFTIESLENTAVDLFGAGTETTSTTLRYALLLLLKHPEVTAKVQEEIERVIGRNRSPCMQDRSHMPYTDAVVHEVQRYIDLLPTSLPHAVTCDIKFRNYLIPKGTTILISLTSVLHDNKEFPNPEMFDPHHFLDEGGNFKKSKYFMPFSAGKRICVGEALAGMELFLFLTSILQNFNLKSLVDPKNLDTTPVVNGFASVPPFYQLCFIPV

For `C=CC(=O)OCC(Br)CBr` (stereo unspecified), the Potency result in assay [1], in assay [2], in assay [3], in assay [4], in assay [5] and in assay [6] was “inactive” throughout. For the same molecule, the Potency entry in assay [7] is “inactive”.
With `[Cl][Sc]([Cl])[Cl]`, the Potency entry in assay [1], in assay [2], in assay [3], in assay [4], in assay [5] and in assay [6] was “inactive” throughout. The Potency result in assay [7] is “inactive”.
As to `CN(C[C@@H](CC[N+]12CCC(C3CCCCC3)(CC1)CC2)c1ccc(Cl)c(Cl)c1)C(=O)c1cc(C(F)(F)F)cc(C(F)(F)F)c1`, the Potency result in assay [1] and in assay [3] was “inactive” each time. In addition, the Potency in assay [2] is 68.6 µM (active); in assay [4], 15.9 µM (active); in assay [5], 5.64 µM (active); in assay [6] it was 39.9 µM (active); in assay [7] it was 71 µM (active).
With `Cn1c(=O)[nH]c2ncn(C)c2c1=O`, the Potency entry in assay [1], in assay [2], in assay [3], in assay [4], in assay [5] and in assay [6] was “inactive” in each case. Further, the Potency entry in assay [7] is “inactive”.
In the case of `CCCCCCCCSCc1cc(C)c(O)c(CSCCCCCCCC)c1`, the Potency result in assay [1], in assay [2] and in assay [3] was “inactive” throughout. Besides, the Potency in assay [4] is 5.03 µM (active); in assay [5], 7.1 µM (active); in assay [6], 8.94 µM (active); in assay [7] it was 25.2 µM (active).
Take `c1ccc(-c2nc3ccccc3[nH]2)cc1`: the Potency result in assay [1] and in assay [2] was “inactive” throughout. In addition, the Potency in assay [3] is 9.69 µM (active); in assay [4], 31.7 µM (active); in assay [5], 35.6 µM (active); in assay [6], 35.6 µM (active); in assay [7], 7.1 µM (active).
Turning to `C=C1CC[C@H]2O[C@]2(C)CC[C@@H]2[C@@H]1CC2(C)C`, the Potency entry in assay [1], in assay [2], in assay [3], in assay [4], in assay [5] and in assay [6] was “inactive” in each case. The Potency entry in assay [7] is “inactive”.
As to `Clc1ccc2c(Cl)ccnc2c1`, the Potency result in assay [1], in assay [2], in assay [3], in assay [4], in assay [5] and in assay [6] was “inactive” throughout. For the same molecule, the Potency in assay [7] was 5.64 µM (active).
As for `O=C(Nc1ccc([N+](=O)[O-])cc1)Nc1ccc([N+](=O)[O-])cc1` (tested in a mixture with another compound), the Potency result in assay [1], in assay [2], in assay [3], in assay [4], in assay [5] and in assay [6] was “inactive” in each case. Besides, the Potency entry in assay [7] was “inactive”.
For `C/C=C/C(=O)OCC(C)C`, the Potency entry in assay [1], in assay [2], in assay [3], in assay [4], in assay [5] and in assay [6] was “inactive” throughout. In assay [7], the Potency entry was “inactive”.
As for `[Cl][Dy]([Cl])[Cl]`, the Potency entry in assay [1], in assay [2], in assay [3], in assay [4], in assay [5] and in assay [6] was “inactive” in each case. Besides, the Potency entry in assay [7] was “inactive”.
Turning to `NC(=O)C1CO1` (stereo unspecified), the Potency entry in assay [1], in assay [2], in assay [3], in assay [4], in assay [5] and in assay [6] was “inactive” throughout. Moreover, in assay [7], the Potency entry was “inactive”.
As for `CC(C)c1ccc2sc3ccccc3c(=O)c2c1`, the Potency result in assay [1] and in assay [2] was “inactive” each time. The Potency in assay [3] was 17.2 µM (active); in assay [4], 28.3 µM (active); in assay [5] it was 7.96 µM (active); in assay [6], 11.2 µM (active); in assay [7] it was 7.1 µM (active).
Take `CCCCCCCCCCCCS(=O)(=O)Cl`: the caspase-3/7 activation in assay [1] is -1.07% [at 19 µM]. In assay [2], the activity change, negative = cytotoxicity is 3.84% [at 19 µM]. For the same molecule, the activation in assay [3] is 2.36% [at 19 µM]. Moreover, the activity change, negative = inhibition in assay [4] was -14.2% [at 23.6 µM]; in assay [5] it was -3.93% [at 23.6 µM]; in assay [6] it was -14.1% [at 23.6 µM]; in assay [7], 5.89% [at 23.6 µM].
As for `O=C1OC(O)C(C(Cl)Cl)=C1Cl` (stereo unspecified), the Potency entry in assay [1], in assay [4], in assay [5], in assay [6] and in assay [7] was “inactive” in each case. The values for the Potency in assay [2] and in assay [3] were 50 µM (active) and 22.4 µM (active), respectively.
As for `CC(CC(C)(C)C)CC(C)(C)CC(C)(C)C` (stereo unspecified), the Potency entry in assay [1], in assay [2], in assay [3], in assay [4], in assay [5] and in assay [6] was “inactive” throughout. In assay [7], the Potency result was “inactive”.
With `Nc1ccc2c(S(=O)(=O)O)cccc2c1S(=O)(=O)O`, the Potency result in assay [1], in assay [2], in assay [3], in assay [4], in assay [5] and in assay [7] was “inactive” throughout.
Consider `CCN(CC)c1ccc(C=O)c(O)c1`, for which the Potency entry in assay [1], in assay [2], in assay [4] and in assay [6] was “inactive” in each case. Also, the Potency is 61.1 µM (active) in assay [3] and 17.8 µM (active) in assay [7].
For the molecule `Oc1ccc(C2(c3ccc(O)c(C4CCCCC4)c3)CCCCC2)cc1C1CCCCC1`, the Potency is 13.7 µM (active) in assay [1]; 30.6 µM (active) in assay [2]; 8.63 µM (active) in assay [3]; 8.94 µM (active) in assay [5]; 2.52 µM (active) in assay [6]. In addition, in assay [7], the Potency result was “inactive”.
Consider `Cc1cc(F)ccc1-c1cc(N2CC[C@@H](O)[C@H]2CO)ncc1N(C)C(=O)C(C)(C)c1cc(C(F)(F)F)cc(C(F)(F)F)c1`, for which the Potency in assay [1] was 38 µM (active); in assay [2] it was 38 µM (active); in assay [3], 17 µM (active); in assay [5], 27.8 µM (active); in assay [6], 22.1 µM (active).
As to `COc1cc(C(C)C)ccc1C`, in assay [1], the caspase-3/7 activation is -1.8% [at 19 µM]. In assay [2], the activity change, negative = cytotoxicity was -0.801% [at 19 µM]. For the same molecule, the activation in assay [3] was -14.1% [at 19 µM]. In addition, the activity change, negative = inhibition in assay [4] is -6.69% [at 23.6 µM]; in assay [5] it was -21% [at 23.6 µM]; in assay [6], -6.13% [at 23.6 µM]; in assay [7] it was -17.4% [at 23.6 µM].
For `Oc1ccc2c(c1)CCC2`, the Potency entry in assay [1], in assay [2], in assay [3], in assay [4] and in assay [6] was “inactive” throughout.
For `Cc1cc(C)c(O)c(C(C)(C)C)c1`, the Potency result in assay [1], in assay [2], in assay [3] and in assay [4] was “inactive” each time. Besides, the Potency in assay [7] is 31.7 µM (active).
Turning to `C=CC(=O)OCCOC1C2CCC1C1CC=CC12` (stereo unspecified), in assay [1], the caspase-3/7 activation was 0.29% [at 19 µM]. The activity change, negative = cytotoxicity in assay [2] was 6.81% [at 19 µM]. Also, the activation in assay [3] was 5.97% [at 19 µM]. Besides, the activity change, negative = inhibition in assay [4] was -35.4% [at 23.6 µM]; in assay [6], -18.2% [at 23.6 µM]; in assay [7] it was -16.8% [at 23.6 µM]. The Potency in assay [5] is 19 µM (active).
With `c1ccc2occc2c1`, the Potency result in assay [1], in assay [2] and in assay [3] was “inactive” each time. For the same molecule, the figures for the Potency in assay [4], in assay [6] and in assay [7] were 31.7 µM (active), 35.6 µM (active) and 28.3 µM (active), respectively.
As to `Cc1ccc(N=Nc2c(O)ccc3ccccc23)c(C)c1`, in assay [1], the Potency result is “inactive”. The Potency is 8.41 µM (active) in assay [2]; 0.944 µM (active) in assay [3]; 17.4 µM (active) in assay [4]; 12.3 µM (active) in assay [5]; 3.47 µM (active) in assay [7].
